From PubChem BioAssay
Giardia FBPA inh = blocks Giardia fructose-bisphosphate aldolase activity; actives 0.71% (n = 290,000); purified Giardia FBPA; Potency, µM (series often up to 59.6 µM), without a hit: at the highest dose activity, negative = inhibition, usual class: inhibitors; A8B2U2; further: potency means the concentration at half of the fitted maximal effect; on the % scale 0 is the no-effect control and ±100 the full control effect; nearly all actives have a fitted effect of over 55% in size
Target sequence (A8B2U2 whole entry, looked up): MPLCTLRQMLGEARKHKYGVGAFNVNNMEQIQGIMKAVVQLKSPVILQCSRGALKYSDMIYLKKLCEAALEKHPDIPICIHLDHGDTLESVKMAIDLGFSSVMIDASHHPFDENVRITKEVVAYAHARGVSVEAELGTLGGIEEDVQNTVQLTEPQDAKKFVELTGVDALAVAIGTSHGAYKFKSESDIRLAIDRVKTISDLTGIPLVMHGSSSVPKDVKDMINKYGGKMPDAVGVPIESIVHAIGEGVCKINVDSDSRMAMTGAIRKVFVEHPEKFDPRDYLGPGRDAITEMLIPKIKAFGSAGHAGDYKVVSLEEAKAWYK
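Giardia FBPA (40 nM reagent) was preincubated 10 min at RT with compound (up to 57.5 uM final), then substrate plus GAPDH/TPI/NAD/arsenate coupling system with diaphorase/resazurin was added; resorufin fluorescence (525/598 nm) was read after 20 min.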
TbPYK inhibitor = inhibitors of Trypanosoma brucei pyruvate kinase; TbPYK enzyme, Kinase-Glo Plus ATP luminescence, 45 min; Potency, µM (series often up to 76.8 µM), for inactives: at the highest dose activity, negative = inhibition, usual class: inhibitors; actives 0.12% (n = 410,000); Q57TT1; AID 624173; further: potency means the concentration at half of the fitted maximal effect; on the % scale 0 is the no-effect control and ±100 the full control effect; nearly all actives have a fitted effect of over 50% in size
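Enzyme and substrate buffer are dispensed first and compound is pin-transferred. ADP at 130 uM final then starts the reaction, which runs 45 min at room temperature. Detection reagent is added for 10 min before luminescence is imaged.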
CHX counter = counter-screen hit for Shiga toxin inhibitors, cycloheximide. cell reporter, cycloheximide protein synthesis inhibition counterscreen. max response, %. actives 12% (n = 300,000). AID 2314; in the data active means max response mostly above about 13%, no sharp cut-off; inactive means mostly below about 14%; further: read at 38.3 µM for the half of the compounds with a filed dose; 0% is about no effect
Sm TGR inh = inhibitors of Schistosoma mansoni thioredoxin glutathione reductase | Potency, µM (series often up to 114 µM), inactives show at the highest dose activity change, negative = inhibition, hits mostly inhibitors | actives 3% (n = 360,000) | purified TGR, DTNB reduction, TNB absorbance 405 nm | AID 485364; further: potency means the concentration at half of the fitted maximal effect; on the % scale 0 is the no-effect control and ±100 the full control effect; nearly all actives have a fitted effect of over 60% in size
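TGR 20 nM + NADPH 100 uM (dispensed conc.), cpd preinc 15 min RT; start with NADPH (500 uM addition) then DTNB (15 mM addition). Kinetic TNB absorbance, 405 nm filter. Four-parameter Hill fit across titration.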
Shiga inhibitor = Shiga toxin inhibition | AID 2315 | actives 9.2% (n = 290,000) | inhibition, % at 38.7 µM | Vero cells, Shiga toxin protein synthesis inhibition reporter; in the data active means inhibition mostly above about 28%, no sharp cut-off; inactive means mostly below about 43%; further: 0% is about no effect
LmPK inh = inhibitors of Leishmania mexicana pyruvate kinase; Q27686; purified LmPK, Kinase-Glo ATP luminescence, 1 h; Potency, µM (top dose mostly 57.5 µM), for inactives: top-dose activity change, negative = inhibition, most hits filed as inhibitors; actives 0.37% (n = 290,000); AID 1721; further: potency means the concentration at half of the fitted maximal effect; on the % scale 0 is the no-effect control and ±100 the full control effect
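Purified LmPK (0.1 nM) with 0.5 mM PEP and 0.1 mM ADP in imidazole buffer pH 7.2 with MgCl2/KCl, 1 h at room temperature. ATP formed was read by luciferase luminescence and normalized to no-enzyme and uninhibited controls.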
* hit, by the source's call; ? = inconclusive; . = not tested or not shown; [ ] = remark or other dose. Many of the other results were omitted from the sample, so hits are more common in it than they were. Unless noted, the call rests on the fitted dose curve; in most records, active means well fitted curve in the direction sought with a large enough effect; inconclusive means small, poorly fitted or top-dose-only effect, or another doubt; inactive means no such curve, though single readings can be large; an effect the other way counts as inactive or inconclusive.

SMILES	Giardia FBPA inh	TbPYK inhibitor	CHX counter	Sm TGR inh	Shiga inhibitor	LmPK inh
Cn1c(SCC(=O)NCc2ccco2)nnc1C1CCCC1	.	1%	-2	-19%	-19	-24%
C[C@]12CC[C@H]3C(=CCc4cc(O)ccc43)[C@@H]1CCC2=O	-17%	-11%	16*	-22%	34	-2%
Clc1ccccc1Sc1cnc2ccccc2n1	-4%	0%	22*	10%	23	-5%
CCc1ccc2[nH]c(C(=O)Nc3ccc4c(c3)OCO4)cc2c1	-13%	-5%	19*	-10%	47	5%
COc1ccc(/C=N\NC(=O)C2=NNC(=O)C2C)cc1 (stereo not drawn)	-14%	-7%	25*	-11%	42*	-27%
O=C(C=Cc1ccccc1)Nc1ccccc1	.	-16%	.	.	.	.
Cc1ccc(OCc2cc(C(=O)NCCn3cccn3)no2)cc1C	.	-3%	22	7%	48*	-8%
CC(=O)NC12CC3CC(C1)CC(C(=O)OCC(=O)c1ccc4c(c1)OCCO4)(C3)C2	1%	-13%	45*	?	80*	1%
COc1ccccc1NC(=S)NC(=O)CC(C)C	4%	-2%	-1	28µM*	-8	2%
Cc1ccc(-n2c(/C=C/c3c(C)n(C)c4ccccc34)nc3ccccc3c2=O)cc1	.	1%	.	5%	.	.
COc1ccc(Cn2cc(CN3CCc4onc(-c5ccccc5OC)c4C3=O)nn2)cc1	.	0%	.	.	.	.
CC/C(=N\NC(=O)c1cccnc1)c1ccc2c(c1)OCCO2	-13%	-9%	7	1%	14	-4%
COc1ccc(Cn2c(=S)[nH]c3ccccc3c2=O)cc1	21%	-1%	-3	8%	-7	-1%
O=c1[nH]c(-[n+]2ccccc2)c(/C=N/N=C(\[O-])c2ccccc2)s1	-4%	-4%	19*	-16%	41*	2%
c1ccc(COc2ccc(OCCCCN3CCCCC3)cc2)cc1	?	17%	55*	-7%	70*	2%
CC(C)(C)SCCNC(=O)c1ccc(Cl)c([N+](=O)[O-])c1	2%	20%	27*	2%	98*	7%
O=C(Cc1ccccc1F)Nc1nc(-c2cccnc2)cs1	-11%	-15%	8	2%	17	-5%
Cc1ccccc1NC(=O)COC(=O)c1cc(S(=O)(=O)N2CCOCC2)ccc1C	.	2%	.	-24%	.	.
O=C(O)c1cc(-c2ccc(Cl)s2)nc2ccccc12	-7%	-15%	14	2%	54*	5%
CCOC(=O)CNC(=O)C(CO)NC(=O)OCc1ccccc1 (stereo not drawn)	16%	4%	26*	-12%	6	-1%
COc1ccccc1CNC(=O)/C=C/c1ccc(Br)o1	?	-14%	7	2.2µM*	-9	-5%
c1ccc(-c2cn3nc(-c4ccccc4)sc3n2)cc1	.	-4%	.	.	.	.
Cc1ccc(NC(=O)c2ccc([N+](=O)[O-])o2)c(C)c1	-16%	0%	38*	.	80*	-1%
C(=N/N1CCN(c2ccccc2)CC1)/c1ccncc1	1%	-5%	17*	8%	29*	-9%
O=C(Nc1nc2c(s1)CN(Cc1ccccc1)CC2)C1CCCC1	-10%	-6%	23*	?	28	3%
SMILES	Giardia FBPA inh	TbPYK inhibitor	CHX counter	Sm TGR inh	Shiga inhibitor	LmPK inh
COc1ccc(-n2nc(C(=O)NCC(=O)N3CCN(c4ccccc4F)CC3)c3ccccc3c2=O)cc1OC	.	-3%	25*	-1%	22	-4%
Cc1c(Cl)c(-c2n[nH]c(=S)n2Cc2ccco2)nn1C	-9%	?	-2	5%	-4	?
CCCNC(=O)c1cccc(S(=O)(=O)N2CC3(C)CC2CC(C)(C)C3)c1 (stereo not drawn)	.	-7%	.	-20%	.	.
CC(=O)c1cccc(-n2c(CCC(=O)O)ccc2-c2ccc(C)cc2)c1	9%	-12%	3	32µM*	18	0%
Cc1cc(NC(=O)c2cc(-c3ccccc3)on2)no1	-2%	0%	-4	-14%	-11	-9%
Cc1ccc(-c2nc(CN(C)C(C3CC3)C3CC3)c(C)o2)cc1	0%	-16%	13	-15%	22	6%
Clc1ccccc1OCc1nnc(-c2ccccc2)o1	6%	-3%	46*	22%	67*	0%
CC(=O)c1cccc(NC(=O)C2CCCN(C(=O)c3cnn(-c4ccccc4)c3-n3cccc3)C2)c1 (stereo not drawn)	.	-4%	.	-2%	.	.
O=[N+]([O-])c1ccc(CN2[C@H](COCc3ccccc3)[C@@H](N3CCCC3)CS2(=O)=O)cc1	.	-1%	.	.	.	.
O=C(Cc1ccc(Cl)cc1)Nc1ccc2oc(-c3ccccc3)nc2c1	.	2%	.	4%	.	.
COc1cccc(NC(=S)N2CCC(NC(=O)C3CCCCC3)CC2)c1	-9%	1%	-7	2%	-8	4%
COc1ccc(N2C(=O)CC(Sc3nnc(-c4ccccc4)o3)C2=O)cc1 (stereo not drawn)	-1%	.	4	3.5µM*	12	2%
C=CCNC(=O)c1cnn(-c2ccccc2)c1-c1ccccc1	-9%	0%	-3	-4%	17	10%
CCOc1ccccc1CNC(=O)CCCN1C(=O)COc2ccc(C)cc21	.	-1%	.	-5%	.	.
O=C(NCc1ccc2c(c1)OCO2)c1ccccc1Cl	.	3%	.	.	.	.
Cc1nn(Cc2ccc(F)cc2)c(Cl)c1/C=N/NC(=O)c1ccccc1	0%	1%	18*	10%	39	2%
O=C(N/N=C/c1c[nH]c2ccccc12)c1cc(Br)ccc1O	6%	1%	18	-13%	29	5%
O=C(COc1ccc2ccccc2c1)Nc1nc2ccccc2[nH]1	-6%	-7%	-2	-1%	29	-11%
COc1ccc(-c2cc(=NCCCCCC(=O)O)c3cc(C)ccc3o2)cc1	0%	-2%	12	21%	5	1%[11.5 µM]
O=C1[C@H]2O[C@@H]2[C@@H](O)[C@H]2[C@H]1CCn1c(=O)n(Cc3cc4c(cc3Cl)OCO4)c(=O)n12	1%[12.9 µM]	.	.	.	.	.
CNc1sc(C(=O)c2ccccc2F)c(N)c1-c1nc2ccccc2s1	-9%	.	19*	25µM*	64*	-4%
O=C1C=C(N2CCN(C3=CC(=O)CCC3)CC2)CCC1	-6%	-6%	-2	20µM*	-16	-8%
CCOC(=O)C1CCCN(C(=O)CSCc2ccccc2)C1 (stereo not drawn)	1%	-3%	44*	27%	52*	7%
